Source: PubChem BioAssay (NCI)
About 83,000 compounds went through this panel and 20% of them were active in at least one assay; those are over-represented in the sample as a whole.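 For each line, cells grew in 96-well plates with the test compound present at a single concentration for 48 hours.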 Activity calls are given as the source filed them. Rule for the calls: active = growth percent below 10; inactive = the rest.

Each compound was assayed on HL-60(TB) leukemia (assay: NCI-60 one-dose screen, 48 h (100 = growth as untreated, 0 = no growth, -100 = all killed)). Conditions: 10 µM unless noted.

Question: COc1cc(C(=O)N2N=C(c3ccc(S(C)(=O)=O)cc3)CC2c2ccco2)cc(OC)c1OC (stereo not given) was tested. Which growth did it give?
Answer: 90.3% (inactive)

Question: CC(C)n1nc(C#Cc2cccc(O)c2)c2c(N)ncnc21 was tested. Which growth did it give?
Answer: -57.9% (active)

Question: For COc1ccc(/C=N/NC(=O)COCC(=O)N/N=C/c2ccc(OC)cc2)cc1, which growth is on record?
Answer: 102% (inactive)

Question: For O=C(N/N=C/c1ccc([N+](=O)[O-])cc1)c1ccccc1Nc1cccc(C(F)(F)F)c1, which growth is on record?
Answer: 108% (inactive)

Question: CCCCC(=O)c1ccc(OC)cc1 was tested. Which growth did it give?
Answer: 92.6% (inactive)

Question: COc1ccccc1/C=C1\Oc2cc(OCCN3CCCC3)ccc2C1=O was tested. Which growth did it give?
Answer: 97.1% (inactive)

Question: Which growth does the source give for Cc1cc(-c2ccc(N=Nc3c(S(=O)(=O)O)cc4cc(S(=O)(=O)O)cc(N)c4c3O)c(C)c2)ccc1N=Nc1cc(S(=O)(=O)O)c2ccccc2c1O here?
Answer: 98.7% (inactive)

Question: For O=C(CCN1CCCC1)c1ccc([N+](=O)[O-])cc1, which growth is on record?
Answer: -21.1% (active)

Question: CCN1C(=S)N(c2ccccc2)C2C1NN=c1s/c(=C3\C(=O)N(C(C)C)c4ccccc43)c(=O)n12 (stereo not given) was tested. Which growth did it give?
Answer: 96.6% (inactive)

Question: COc1ccc2c(c1)/C(=N/c1n[nH]c(=S)s1)C(=O)N2 was tested. Which growth did it give?
Answer: 61.6% (inactive)

Question: Which growth does the source give for CN(Cc1ccccc1)c1nc(Cl)c(C2CC(c3ccccc3)=NN2c2ccccc2)s1 (stereo not given) here?
Answer: 100% (inactive)

Question: Which growth does the source give for COc1ccc(NC(=O)c2ccccc2-c2ccccc2)c(C(N)=O)c1 here?
Answer: -17.9% (active)

Question: With COc1cc2nc(-c3cnc(N(C)C)nc3)nc(NC3CCN(Cc4ccccc4)CC3)c2cc1OC as the compound, how does the growth read?
Answer: -52.3% (active)

Question: For Cn1cc(-c2nc(-c3c[nH]c4c(Cl)nccc34)cs2)c2ccccc21, which growth is on record?
Answer: 83.3% (inactive)

Question: With CCOc1cc2ncc(C#N)c(Nc3ccc(OCc4ccccn4)c(Cl)c3)c2cc1NC(=O)/C=C/CN(C)C as the compound, how does the growth read?
Answer: 2.7% (active)

Question: For COc1ccc(CNc2nccnn2)cc1, which growth is on record?
Answer: 69.9% (inactive)

Question: How did the growth turn out when C=C(C)COc1ccc(C(C)(C)C)cc1 was run?
Answer: 104% (inactive)

Question: For CC/C(Cc1ccccc1)=C(/c1ccc(O)cc1)c1ccc(OCCN2CCCC2)cc1, which growth is on record?
Answer: -56.9% (active)

Question: For O=c1[nH]c(SCc2ccccc2)nc2nc(Nc3ccc(NC(=S)Nc4ccccc4)cc3)nc(-c3ccc(O)cc3O)c12, which growth is on record?
Answer: 117% (inactive)

Question: With O=c1oc2ccc(F)cc2c(=O)n1-c1ccc(Cl)cc1F as the compound, how does the growth read?
Answer: -45.3% (active)

Question: How did the growth turn out when CC1(C)COC(=S)N1 was run?
Answer: 80.3% (inactive)

Question: COc1ccc(-c2[nH]c3ccccc3c2C=C(C#N)C#N)cc1 was tested. Which growth did it give?
Answer: -48.9% (active)

Question: C=C(C)[C@@H]1CC[C@]2(C)[C@H](CC=C3[C@@H]4CC(C)(C)CC[C@]4(C(N)=O)CC[C@]32C)[C@@]1(C)CCC#N was tested. Which growth did it give?
Answer: 16% (inactive)

Question: CCN(C(=O)N1CCN(c2cc3c(cc2F)c(=O)c(C(=O)O)cn3C2CC2)CC1)c1nc(-c2ccc(C)cc2)cs1 was tested. Which growth did it give?
Answer: 7.49% (active)

Question: With O=C(Nc1ccc(Cl)cc1F)c1cc(F)ccc1O as the compound, how does the growth read?
Answer: -43.8% (active)

Question: How did the growth turn out when O=C(Nc1ccc(Cl)cc1)N1NC(c2ccc(Cl)cc2)C=C1c1ccccc1 (stereo not given) was run?
Answer: 80.3% (inactive)

Question: CC(=O)OCCO was tested. Which growth did it give?
Answer: 105% (inactive)

Question: CC1CCC(C)(C)c2ccccc21 (stereo not given) was tested. Which growth did it give?
Answer: 109% (inactive)

Question: For COc1cccc(/C(C#N)=C/c2nc3c(N4CCOCC4)nc(Cl)nc3n2C)c1, which growth is on record?
Answer: -32% (active)

Question: Which growth does the source give for CCC(=O)OCc1cccc(OC)c1 here?
Answer: 53.7% (inactive)

Question: With CCN(CC)CCCC(C)Nc1cnc(C(=O)Nc2ccc(Cl)c3cccnc23)cn1 (stereo not given) as the compound, how does the growth read?
Answer: -63.3% (active)

Question: Which growth does the source give for O=S(=O)(Nc1cc(F)cc(F)c1)c1ccc(-c2cnc(C3CC3)o2)cc1 here?
Answer: 9.05% (active)

Question: CN1CCN(Cc2cc(NC(=O)c3cccc(C#Cc4cccc5[nH]nc(N)c45)c3)cc(C(F)(F)F)c2)CC1 was tested. Which growth did it give?
Answer: 0.0221% (active)

Question: CSc1ccc2c(c1)C(N1CCN(C)CC1)Cc1ccccc1S2 (stereo not given) was tested. Which growth did it give?
Answer: 52.7% (inactive)

Question: How did the growth turn out when O=C(N/N=C\c1cc(Br)ccc1O)c1ccncc1 was run?
Answer: -27.5% (active)

Question: For [N-]=[N+]=Nc1ncc(-c2ccc(C(F)(F)F)cc2)c(NC2CCCCCC2)n1, which growth is on record?
Answer: -14.7% [100 µM] (active)

Question: Which growth does the source give for CCN1CCCC1CNC(=O)c1ncc(-c2ccc(C(F)(F)F)cc2)c(NC2CCCCCC2)n1 (stereo not given) here?
Answer: 65.9% (inactive)

Question: COc1ncnc2c(-c3ccccc3)cn(COCc3ccccc3)c12 was tested. Which growth did it give?
Answer: 53.1% (inactive)

Question: O=C(Nc1nc(C(=O)N2CCN(C(c3ccccc3)c3ccccc3)CC2)cs1)c1ccc(NC2CCCCC2)c([N+](=O)[O-])c1 was tested. Which growth did it give?
Answer: 98.5% (inactive)

Question: Which growth does the source give for CCCN1C(=O)CSC1=Nc1ccc2cc3ccc(N=C4SCC(=O)N4CCC)cc3nc2c1 here?
Answer: 8.32% (active)
